Over roughly 68,000 sequences, “fluorescence intensity (a.u.)” has its median near 9,100; the highest 2% begin near 16,000. This is one part of a sample in which the highest values are shown more often than they occur.

Chain of OsWRKY34 (Q0JBA9 entry or part of it): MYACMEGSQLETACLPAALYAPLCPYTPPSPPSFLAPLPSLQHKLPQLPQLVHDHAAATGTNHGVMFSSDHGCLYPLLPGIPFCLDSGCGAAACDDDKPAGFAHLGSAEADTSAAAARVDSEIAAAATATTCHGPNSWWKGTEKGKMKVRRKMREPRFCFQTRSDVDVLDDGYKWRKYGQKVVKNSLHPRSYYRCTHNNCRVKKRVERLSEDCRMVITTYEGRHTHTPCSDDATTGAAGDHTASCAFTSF

This assay has as its target OsWRKY34 (Oryza sativa, UniProt Q0JBA9 1-250). Briefly: protein-binding microarray (RPBM); PBS, 2% BSA, 51.3 ng/ul salmon testes DNA, 50 uM zinc acetate, 200 nM TF, 25 C, 1 h; high values mean tight binding. The conditions noted are these: protein: recombinant; tags: N-terminal polyhistidine and DsRed monomer fusion (pET32a); label: CyDye5-dUTP incorporated in the synthesized complementary strand; 3' TTTTT single-stranded linker to array surface; dsDNA, one strand shown. A digest of the protocol:
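Ni–NTA purification followed expression in E. coli BL21-CodonPlus of transcription factors fused N-terminally to a polyhistidine tag and DsRed. At 200 nM in PBS with 2% BSA, salmon testes DNA and 50 µM zinc acetate, the protein was incubated for 1 h at 25 °C with a custom Agilent array that had been primer-extended with Cy5-dUTP and blocked with 2% BSA. After washing, the array was read on an Axon 4000B scanner. The binding signal is per-feature fluorescence intensity in arbitrary units.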
For “TTCGCTCACCTCTCGATCGATCGACCTGCCAACATCAACACGGAGTCACCTAGTGCAG”, the binding signal is 10400 fluorescence intensity (a.u.).

Regarding “GATATGCATTTTCCCTGCTTTCCCTGCTTTTCCCCTTTTTCGGAGTCACCTAGTGCAG”, the binding signal is 16400 fluorescence intensity (a.u.).

On to “CGTGTGGTTGATTGTGTGTGCGAGCCGAATGCTGCCTACTCGGAGTCACCTAGTGCAG”, for which the binding signal is 9260 fluorescence intensity (a.u.).

As to “GGGCATTGAGTGGTGGGGACGTGTGGGAGGCAGGCGGAGACGGAGTCACCTAGTGCAG”, the binding signal is 9540 fluorescence intensity (a.u.).

For the sequence “TGGATTTATTTATTCTTGTTCTTTTTCTCGAAAATTTCCACGGAGTCACCTAGTGCAG”, the binding signal is 8640 fluorescence intensity (a.u.).

On to “TATCGTCCGGTGCTCCTCGTCCATGTCAACAGCTACCATACGGAGTCACCTAGTGCAG”, for which the binding signal was 9850 fluorescence intensity (a.u.).

On to “TATCTAAATATTTGACGCCGTTGACTTTTTAAAACATGTTCGGAGTCACCTAGTGCAG”, for which the binding signal was 30900 fluorescence intensity (a.u.).

Regarding “GAAGAGGAGGAGGAGGAGGAGGAGGAGGAGGGGATCAATGCGGAGTCACCTAGTGCAG”, the binding signal was 8350 fluorescence intensity (a.u.).

With “AAGACACAGCTTCAACACGTAACCTATGCACTACACACTACGGAGTCACCTAGTGCAG”, the binding signal was 11700 fluorescence intensity (a.u.).

In the case of “GTTCTTCTTCTTCTTCTTCTTTTTTTCGTCCAAGGCCACTCGGAGTCACCTAGTGCAG”, the binding signal was 8280 fluorescence intensity (a.u.).

For “CACACACACTCCACTACTCCACTGCACTGCAGTCTCTCTCCGGAGTCACCTAGTGCAG”, the binding signal was 10100 fluorescence intensity (a.u.).

For “TCCACACACCCCGCTTGCTAACCAACCGTGACACGCAACCCGGAGTCACCTAGTGCAG”, the binding signal is 10100 fluorescence intensity (a.u.).

For the sequence “TCCATTGACACCGGCACACGCACACGCACACCCGCACCGCCGGAGTCACCTAGTGCAG”, the binding signal is 8960 fluorescence intensity (a.u.).

Regarding “GATACTCCCTCCATCCATAAATATTTGATGCCGTTGACTTCGGAGTCACCTAGTGCAG”, the binding signal was 12300 fluorescence intensity (a.u.).

In the case of “CCAAGCTTGTCGTGCCCGTATGTTCGCGTCCATCGTTGACCGGAGTCACCTAGTGCAG”, the binding signal was 19800 fluorescence intensity (a.u.).

As for “TAACTGCGTTGACATGTCGCCTTGCTATACTCACATTCTTCGGAGTCACCTAGTGCAG”, the binding signal was 9470 fluorescence intensity (a.u.).

“CTGATCGAATACTCTAGCATTGCGATCTTTCCAAATTTGCCGGAGTCACCTAGTGCAG”: the binding signal was 8510 fluorescence intensity (a.u.).

With “AATCTACACTAATTCTTCTGGTCTACACATTAAGTTATGACGGAGTCACCTAGTGCAG”, the binding signal is 8670 fluorescence intensity (a.u.).

As to “ACATACCTCGTGCGGCCAGTCGCCTGTTACAAACTCCATTCGGAGTCACCTAGTGCAG”, the binding signal is 8270 fluorescence intensity (a.u.).

Consider “ATAAAACAAATGATCAAACGTTGAATAAAAAGTCAACGGCCGGAGTCACCTAGTGCAG”, for which the binding signal was 11100 fluorescence intensity (a.u.).

Turning to “GCACAAGGCAGATGGAGGTTGTACAGCTATTATTATTTCACGGAGTCACCTAGTGCAG”, the binding signal was 8380 fluorescence intensity (a.u.).

As to “ATTGTTTTTTTTCTTTCTTTTTGCAAATCTCGCTTCGCTTCGGAGTCACCTAGTGCAG”, the binding signal is 8540 fluorescence intensity (a.u.).

As for “TCCTTAGCTTCCTTCTGTCGACTTGTCTATTCTTTTTTTCCGGAGTCACCTAGTGCAG”, the binding signal was 17700 fluorescence intensity (a.u.).

Turning to “AAACTGTTCTCCTCCACTTGCCTATCTTATCCTCTCTTATCGGAGTCACCTAGTGCAG”, the binding signal was 8930 fluorescence intensity (a.u.).

For “GGGTTTGGGTTTTTAGGTTTGGGGAGTTGGGCTGTGTTTACGGAGTCACCTAGTGCAG”, the binding signal is 22100 fluorescence intensity (a.u.).

With “GGGGCGATTTTTTTTTTTTTTTAGAATTGCGAGATAGGGGCGGAGTCACCTAGTGCAG”, the binding signal was 10700 fluorescence intensity (a.u.).

Turning to “GCGGAGGAAAGGTGGGGTGGTAAAAAACGGAAAAACCGGACGGAGTCACCTAGTGCAG”, the binding signal was 8960 fluorescence intensity (a.u.).

“TTTTCTCCTTTCGCGTTGCGTCCGCGATCCGATCGATCGACGGAGTCACCTAGTGCAG”: the binding signal is 9560 fluorescence intensity (a.u.).

Turning to “ACCGATGACTTTTGGCAAAACTTACAGTAAAACTGCTTATCGGAGTCACCTAGTGCAG”, the binding signal is 8850 fluorescence intensity (a.u.).

As to “TGCACTGGGCTCCCATCTGAATGTCCTTATGCCAACCTCCCGGAGTCACCTAGTGCAG”, the binding signal was 8520 fluorescence intensity (a.u.).

On to “TCCGTATTTTAATGTATGACGCCGTTGACTTTTTATCCAACGGAGTCACCTAGTGCAG”, for which the binding signal is 21400 fluorescence intensity (a.u.).

For “GCGCGGCGTTGTTGGGTGTGTTCGTGAATCGGGCGGGATGCGGAGTCACCTAGTGCAG”, the binding signal is 10500 fluorescence intensity (a.u.).

Consider “ACCATTATTCTGTTGTCAACTGCATGCCGCAACAAACTGACGGAGTCACCTAGTGCAG”, for which the binding signal is 8420 fluorescence intensity (a.u.).

Regarding “TCTTAGACGGTCCTGACTCGAGGCCCATATATATGCTGGGCGGAGTCACCTAGTGCAG”, the binding signal was 19900 fluorescence intensity (a.u.).

“TATTTTTGACTTTGGTCAAAGTCAAACTGTTTTAAGTTTGCGGAGTCACCTAGTGCAG”: the binding signal was 17900 fluorescence intensity (a.u.).

For “ATTCATTACACCATGTTTCTTTCTTTCTTTCGAGGACCCTCGGAGTCACCTAGTGCAG”, the binding signal was 8370 fluorescence intensity (a.u.).

Turning to “CCATCTGTCATATTTGTCATCGTTGACTTTTTTAAATATACGGAGTCACCTAGTGCAG”, the binding signal is 13600 fluorescence intensity (a.u.).

Turning to “GTGCAGCAATCATCTCGTCCACCTCACCTTACCCGAAACCCGGAGTCACCTAGTGCAG”, the binding signal is 8340 fluorescence intensity (a.u.).

Regarding “AGATTGGGTTTGGGTGGTGTGAGGATTGATTTGTTTTTTTCGGAGTCACCTAGTGCAG”, the binding signal is 17800 fluorescence intensity (a.u.).

As to “ACGGGGCGCATTTATTCATCCCCACCTTTGTTCATCAGTTCGGAGTCACCTAGTGCAG”, the binding signal was 11600 fluorescence intensity (a.u.).

Consider “GAGGAGGAGGTGGAGCTACTGGTGGTGGTGGTGGTGGTGGCGGAGTCACCTAGTGCAG”, for which the binding signal is 16200 fluorescence intensity (a.u.).

Consider “AGTGTTAGTTGACTGTTAGTCAAAGGTTAGTTTTTTTCGTCGGAGTCACCTAGTGCAG”, for which the binding signal is 9180 fluorescence intensity (a.u.).

Regarding “GTGGCAATGCAAACTCGTCTTGGAACCCACTGCTTTGCCTCGGAGTCACCTAGTGCAG”, the binding signal was 8192 fluorescence intensity (a.u.).

Consider “TCATGGGCGGGTTGAGCAATGTTTCTTGTGATTAGTCTCACGGAGTCACCTAGTGCAG”, for which the binding signal is 16300 fluorescence intensity (a.u.).

With “TGGATGGCCTTTTGTCTCTTTGTATATTATATATTTAGTTCGGAGTCACCTAGTGCAG”, the binding signal was 8260 fluorescence intensity (a.u.).

(Values after article PMC7819943, “Rice protein-binding microarrays: a tool to detect cis-acting elements near promoter regions in rice”.)
